# This is a sample that favours compounds with a hit; in the whole collection about 22% have one here.
# CYP2C9 activ = activators of human CYP2C9; AID 1024; activation factor at 5 µM; 96,000 compounds, 1.4% hits; recombinant CYP2C9, luciferin-H conversion, luminescence; active compounds read high; factor 1 = untreated enzyme, 0 = blocked; P11712;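 active = activation factor of 2 or more for CYP2C9 at a 5 µM dose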;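 note: 0 = sulfaphenazole-blocked wells and 1 = vehicle-only wells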
# Measles CPE = protection of cells from measles virus | Measles virus-infected cells, CPE protection, absorbance | protection (pct of control), % at 4 µM | 140,000 compounds, 1.5% hits; in the data active = protection mostly above about 24%, no sharp cut-off; inactive = mostly below about 26%
# CYP2C9 inhib = human CYP2C9 inhibition; inhibition, % at 5 µM; AID 777; 96,000 compounds, 20% hits; CYP2C9 Supersomes, luciferin-H conversion, luminescence;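 active = blocking of liver enzyme CYP2C9 beyond about 50% at 5 µM, limit read from the data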
# CYP2C19 activ = cytochrome P450 2C19 (human) activation | P33261 | recombinant CYP2C19, luciferin-H EGE luminescence; active compounds read high; 0 = fully inhibited enzyme, 1 = untreated enzyme | activation factor at 5 µM | 96,000 tested, under 10 active | AID 1025;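 active = activation factor of at least 2 at 5 µM in the primary screen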;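 note: 0 = wells with 2.5 mM tranylcypromine and 1 = vehicle-only wells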
# Target sequence (P33261 whole entry, looked up): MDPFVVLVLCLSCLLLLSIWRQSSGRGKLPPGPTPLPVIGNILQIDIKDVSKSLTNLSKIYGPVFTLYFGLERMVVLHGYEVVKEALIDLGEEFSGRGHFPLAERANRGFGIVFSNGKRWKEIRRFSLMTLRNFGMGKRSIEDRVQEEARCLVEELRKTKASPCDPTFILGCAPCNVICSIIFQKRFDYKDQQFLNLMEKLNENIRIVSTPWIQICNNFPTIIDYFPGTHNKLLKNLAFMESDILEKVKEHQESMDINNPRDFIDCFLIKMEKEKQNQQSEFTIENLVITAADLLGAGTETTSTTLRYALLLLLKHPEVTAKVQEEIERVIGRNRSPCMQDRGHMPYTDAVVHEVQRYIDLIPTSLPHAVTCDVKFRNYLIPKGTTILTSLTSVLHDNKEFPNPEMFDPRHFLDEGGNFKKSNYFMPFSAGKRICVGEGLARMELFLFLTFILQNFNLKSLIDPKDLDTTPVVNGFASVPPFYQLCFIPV
# CYP2C19 inh = human CYP2C19 inhibition | AID 778 | 96,000 compounds, 21% hits | P33261 | CYP2C19 Supersomes, luciferin-H EGE luminescence, 30 min | inhibition, % at 5 µM;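 active = CYP2C19 inhibition above a set limit at 5 µM in the primary screen, cut at about 50% in these data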;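 note: plate controls were negative control wells for no effect and 2.5 mM tranylcypromine positive control for full effect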
# Active calls of the source: *; nt = not tested or not shown.
SMILES,CYP2C9 activ,Measles CPE,CYP2C9 inhib,CYP2C19 activ,CYP2C19 inh
C=C(C)c1cccc(C(C)(C)NC(=O)N2CCN(c3ccccn3)CC2)c1,0.6,7,44,0.7,28
O=C(NCc1ccco1)c1ccc(CS(=O)(=O)c2cccc(C(F)(F)F)c2)o1,1,nt,2,0.7,33
Cc1ccc(SCc2nc(-c3ccccc3)no2)cc1,0.5,9,51*,0.1,86*
COc1ccc(OCc2nnc(SCC(=O)N3CCCc4ccccc43)n2-c2ccc(C)cc2)cc1,0.1,19,87*,0.4,62*
CCOc1ccccc1NC(=O)C1CCCN(S(=O)(=O)c2ccc(OC)c(C)c2)C1 (configuration not stated),0.9,3,5,0.1,93*
COc1cc(CC(=O)Nc2nccs2)cc(OC)c1OC,0.6,25,41,0.2,80*
CC1(C)CC(=O)C=C(N=CC2=C(O)CC(C)(C)CC2=O)C1,1.3,52*,-27,1.2,-15
CS(=O)(=O)N1CCC(C(=O)N2CCC(Cc3ccccc3)CC2)CC1,1,4,1,0.9,9
COc1ccc(N/C=C2/CCCCC2=O)cc1,1,8,3,0.7,27
COc1ccc(S(=O)(=O)Nc2cccc(Cl)c2)cc1OC,1.5,9,-53,0.1,93*
Cc1ccc(NC(=O)O/N=C2\CCCCC2c2ccc([N+](=O)[O-])cc2[N+](=O)[O-])cc1 (configuration not stated),0.2,6,82*,0.6,41
Cc1nc2c3c4c(sc3n3c(SCC(=O)NCc5ccco5)nnc3n2n1)COC(C)(C)C4,0.8,1,22,0.9,7
COc1cccc(/C=N/n2c(SC)nnc2-c2ccccc2)c1OC,0.1,8,91*,0.1,91*
CC(C)Cc1nc2n[nH]c(N)c2c2c1CCCC2,0.9,11,10,0.9,11
Cc1[nH]n(C(N)=S)c(=O)c1C(c1ccccc1)C(C#N)C#N (configuration not stated),0.9,12,15,0.9,5
C(=N\N1CCN(Cc2cccc3ccccc23)CC1)/c1cccnc1,1,2,-2,0.7,31
O=C(NCCCn1ccnc1)c1ccc2c(c1)OCCO2,0.4,6,58*,0,97*
Cc1cc(C)n(-c2nnc3n2N=C(c2ccccc2)CS3)n1,0.8,14,23,0.5,51*
CCCCN(C)CCCNC(=O)CCn1nc(-c2ccccc2)ccc1=O,1,9,1,1.1,-6
CCC(=O)Nc1ccccc1Oc1ccccc1,0.7,7,34,0.5,49
Cc1ccc(N2CCN(c3ccc(C)cc3)C2c2cccnc2)cc1,0.7,10,34,0.2,76*
CCN(CC)S(=O)(=O)c1ccc(OC)c(NC(=O)CSc2cc(Cl)ccc2Cl)c1,nt,5,nt,nt,nt
CCN1CCN(c2ccc([N+](=O)[O-])c(Sc3nc4ccccc4[nH]3)c2)CC1,nt,7,nt,nt,nt
CC1(C)NC(=O)N(CCCCOc2ccc3ccccc3c2Cl)C1=O,1.2,26,-24,0,95*
COC(=O)CSc1nc(C)cc(Oc2ccccc2)n1,0.6,4,38,0.1,86*
SMILES,CYP2C9 activ,Measles CPE,CYP2C9 inhib,CYP2C19 activ,CYP2C19 inh
Cc1cc(N)n(-c2ncnc3scc(-c4ccccc4)c23)n1,0.8,5,17,0.9,10
Cc1cnn(C(=S)NCc2ccco2)c1,0.9,20,15,1,1
Cc1cc(NC(=O)CCC(=O)N(Cc2ccco2)C2(C(=O)NC3CCCCC3)CCN(C)CC2)no1,0.9,5,11,0.3,74*
COc1ccc(OC)c(C(C(=O)NCc2ccco2)N(C(=O)Cn2nnc3ccccc32)C2CC2)c1 (configuration not stated),0.9,5,9,0.5,49
C(=N\n1cnnc1)/c1ccc(N2CCOCC2)cc1,0.3,6,65*,0.1,88*
O=C(NCc1n[nH]c(=S)n1-c1cccc(Cl)c1)c1ccc(S(=O)(=O)N2CCCC2)cc1,0.4,7,61*,0.6,42
Cc1occc1C(=O)N1CCN(Cc2ccccc2)CC1,0.7,3,33,0.1,90*
C/C(=N\OC(=O)c1cccc(C(F)(F)F)c1)c1sc(-c2ccccc2)nc1C,1.1,3,-10,1.1,-6
Cc1ccc(-c2nc(CS(=O)(=O)CC(=O)N3CC(C)CC(C)C3)c(C)o2)cc1 (configuration not stated),0.3,0,71*,0.6,41
